Columns and labels:
Assay in all cases: PBM binding z-score (relative to random genomic background probes); higher = stronger binding; sequences stand for … in GC…GCGATTGACAGCGTAGAATGAAGG
[1] = system: RARb homodimer (NR concentration 270 nM)
Summary of the method: (§1)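 On custom Agilent 4×180K arrays, double-stranded probes with 34-nt variable regions carried direct-repeat seeds, single-nucleotide variants, half-site ablations or random human genomic background. Ligand-free nuclear receptor dimers were applied for 1 h, and binding was read with antibodies against each partner (one per run). Binding z-scores come from regression-normalized fluorescence, with the random background probes as reference.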

[2] = system: RARg:RXRa (NR concentration 270 nM, RXRa partner concentration 90 nM)
Summary of the method: as §1

[3] = system: RARg homodimer (NR concentration 270 nM)
Summary of the method: as §1

[4] = system: RXRa DBDmut IVT, anti-RXR (DBD mutation: RXRa K156A/R161A, NR concentration 90 nM)
Summary of the method: as §1

[5] = system: RXRa homodimer (NR concentration 180 nM)
Summary of the method: as §1

[6] = system: THRa:RXRa (NR concentration 90 nM, RXRa partner concentration 90 nM)
Summary of the method: as §1

[7] = system: THRa homodimer (NR concentration 90 nM)
Summary of the method: as §1

[8] = system: VDR homodimer (NR concentration 270 nM)
Summary of the method: as §1

Sequence	PBM binding z-score [1]	PBM binding z-score [2]	PBM binding z-score [3]	PBM binding z-score [4]	PBM binding z-score [5]	PBM binding z-score [6]	PBM binding z-score [7]	PBM binding z-score [8]
ATCTCTAGGTAAAATTCAGTGAAAGATCGATAGA	-0.326	0.344	0.677	0.391	0.121	0.32	0.151	0.281
TCTCGGAGGAGACGAAAGGTCAGAGCTCGACATC	4.19	3.79	3.46	0.134	4.08	2.42	0.0723	0.0625
TCCTATAGGTAATACAGGTGAAAGTCGGCATCTA	0.461	0.471	0.243	1.05	0.757	0.883	0.298	-0.333
GCTCGGAGCACAAGGTCAGAGCTTTGTCCGTAGA	2.85	2.63	2.19	0.228	2.25	2.75	0.948	0.184
CTCGAAAGATCGTGCTCAGGTGAGTATACCAAAC	-0.0864	-0.0578	-0.229	-0.0478	-0.33	1.28	0.584	-0.082
CAGCCTAGGTCAGGGCCAGTATGGGAGGAACGTT	2.38	3.22	3.76	-0.69	1.38	1.95	0.312	-0.378
CCTACTGGGCCACGAAAGGTCATCGATTCAGTGA	4.88	5.15	4.75	0.398	5.62	4	1.08	1.56
CCTACTGGGCCAAAGGTCATTGAATCCAATGCTC	4.89	5.95	4.83	1.05	6.52	3.56	0.752	2.23
CCGACTGGGGCACAAGGTTACCATAAGCCAGCCC	1.59	1.46	1.12	-0.589	0.82	1.37	0.35	-0.201
CCAGACAGCTGAGAAGGTAACTCAGCCTCGATTA	-0.378	-0.436	-0.0751	-0.0865	-0.206	-0.157	-0.306	-0.494
ACTAGCAGGCCAAGGGTCACGCAAGATTAGTCCG	4.29	5.29	4.8	0.355	5.96	3.38	0.69	1.24
TCTTGTAGATCAAGCAGGTTAACAAAGCCTGAGT	0.14	0.253	0.0907	0.714	0.594	0.705	-0.265	0.178
ATATGTAGGTTTAGGGTCATTCAGGTTGGTTCGC	3.05	3.53	2.43	2.74	4.4	4.23	4.2	4.83
GATACAGGGTCGAGGCCAGAGTACGCGTATTGAT	1.31	1.98	1.9	0.497	2.13	1.67	0.075	0.897
CAGCCGAGGTCAGGGCCAGTATAGGAGGAACGTT	3.81	5.52	5.53	2.15	5.24	3.92	1.97	1.53
CAAACTGGGTCACGAAAGGTCAAAGTCGAATGAC	5.73	7.84	8.05	2.44	8.52	5.02	1.75	3.72
TCTTGTAGATTAGCAGGTTAAGAAAGCTGGCCAA	0.292	-0.0657	-0.174	0.682	0.386	0.458	-0.511	-0.173
CAAACTAGGTCAACGGAAGGTCAAAGTCCGCATG	5.37	8.1	6.98	2.17	5.99	4.24	2.34	3.65
TCTCGGAGGACACGAAGATCAGAGCTTTCCAGAG	0.193	0.499	1.05	0.0261	0.273	1.1	0.242	-0.899

Sequence	PBM binding z-score [1]	PBM binding z-score [2]	PBM binding z-score [3]	PBM binding z-score [4]	PBM binding z-score [5]	PBM binding z-score [6]	PBM binding z-score [7]	PBM binding z-score [8]
CGTCCAAGGTCAATGGTAGGTCAGTGAAAGCATT	5.21	7.79	6.78	3.44	5.41	4.33	2.72	2.73
TGTGCTAGGTCAACGATGGTCAGCTAATCTGCTA	3.4	3.88	5.19	0.342	2.45	3	0.529	-0.186
TGTTGTAGATCAACAGGAGGTTAAGAAAGATCGA	0.36	1.06	0.365	-0.89	0.741	0.863	-0.492	-0.0284
AGTCAAAGTTCACTCGGTAACGTAAGATTCAGCT	3.89	4.91	5.79	4.02	3.83	1.79	-0.0176	4.11
TCTTGTATATCAAGCAGGTTAAGAAAGCCTGAGT	0.552	0.261	-0.15	0.788	0.587	0.47	-0.282	0.228
TCTAGTTGGTCAACGGTCACACACTCGAAATGCG	2.49	1.51	2.16	1.24	1.23	0.548	0.185	0.188
CCGGCTGGGGCAAAGGTTACCATACTCAGTACGA	2.25	3.68	1.69	-0.158	3.6	1.77	-0.377	-0.169
CCTAGCAGGCCAGGGTCACTAAAGCATTTCGCTT	2.69	2.79	2.41	0.297	2.89	2.67	0.878	0.922
CCTACTGGGCCAAGGTCGTTGATCAGTCAAAGCA	0.763	0.488	0.541	-0.262	0.465	1.31	0.184	1.19
CCTACTGGGCCAAGAAGGTCATTGATGCCGATAA	3.17	2.94	2.39	0.188	2.9	2.33	0.355	2.38
CCTAGCAGGCCCATCTGGGTCACTCAAGGCTTGA	1.64	0.5	0.267	-1.2	0.768	2.23	0.0226	-0.0686
AATACAGGGTCACTAGGCCAGACTAGGTACGAAT	3.25	5.28	4.68	2.72	5.35	3.44	1.22	2.17
TGTATTAGTTGAAGGGCAACCGACGAGTCCGTTT	1.63	0.727	1.06	0.401	0.406	0.237	0.213	1.55
TCTATTAGTAGAAGGGCAACCGACGAGTCCGTTT	0.923	0.406	0.636	1.23	0.785	-0.0492	-0.359	1.18
AGAATGAGGTAATTAAGATCAGGGAATTGCGGTC	-0.177	0.105	0.0569	-0.166	0.198	1.34	0.328	-0.255
GTAACGAGGGCAAAGTTGATAGCATCTGTCGACG	1.38	1.97	1.78	2.73	2.08	1.41	-0.0253	1.7
ACAGACCGGTGAGTGAAGGTAACTCAGCTGGACG	-0.506	-0.114	-0.11	-0.55	-0.109	0.21	-0.915	-0.72
CGTCCAAGGTCAGAGAGGGCAGTGAATGCCGAGT	4.41	4.86	5.33	3.24	3.8	3.96	1.86	3.51
TGAATGATGTTAAAGATCAGGGAACGTGGCGTCG	-0.832	0.221	0.133	-0.892	0.495	-0.238	-0.77	-0.0105

Sequence	PBM binding z-score [1]	PBM binding z-score [2]	PBM binding z-score [3]	PBM binding z-score [4]	PBM binding z-score [5]	PBM binding z-score [6]	PBM binding z-score [7]	PBM binding z-score [8]
CTCGAAAGGTCGGTTGAGGTGAGTATTCGGATAA	2.52	2.59	2.91	1.01	2.25	4.98	1.25	0.522
GCTTGTAGATCAAGGTTAAGGAAGACTAAGCTAA	0.296	0.309	0.222	-0.171	0.702	1.25	-0.259	-0.459
CCTTACGGGTCACTCCAGGTTATAGCGTCGGAGT	2.85	4.55	4.23	1.41	4.06	5.06	0.469	1.5
ACTAGCAGGCCAAGTATGGGTCACTCAAACAAAG	2.24	2.53	1.63	-0.279	1.11	0.976	-0.26	0.0355
CGTCCAAGGTCAAGGTCAGCGAAAGAGACTCGAA	5.23	6.94	7.94	3.44	6.74	4.14	3.58	3.19
GCATATAGGTAATACAAGGTGAAAGTGCGATTGT	0.903	0.659	0.584	0.39	0.992	4.13	1.19	0.133
TAGCCTAGGTCAGATCGGGCCGGTATACGCTATA	1.98	2.67	3.43	-0.551	0.992	3.11	0.09	-0.328
AGAACGAGGGCACGCTGAGTTGTTAGCAGAGTAG	1.16	1.85	2.11	1.95	1.55	1.73	-0.0744	1.29
TCATATAGGTATATGCTAGGTGAAAGTCCGATCT	0.347	0.291	0.277	1.6	0.588	1.23	0.758	-0.0233
TCGAGTAGGTTACAAATGGGGCATTCAGCTTTCT	0.369	0.68	0.323	0.884	0.39	0.1	-0.394	-0.133
TCTTGTAGATAAACAGGAGGTTAAGAAAGATCGA	0.563	0.413	0.451	0.64	0.929	0.693	-0.428	-0.0637
CCTGCTAGGTCACTGGTCAGCTAAAGCAGCTCGC	3.08	3.82	4.65	1.68	2.59	2.7	0.97	0.123
TCATATAGGTAAACAGGTGAAAGCCCGTAAGTTA	0.749	0.546	0.364	1.2	1.64	0.571	0.487	-0.138
TCTAGCAGGCCAGAGGGTCACTAAAGAGGTACGG	2.52	2.5	2.05	-0.16	2.02	1.39	-0.413	0.287
CCTAGCAGGCCAATCTGCGTCACTCAAGGCTTGA	-0.405	-0.524	-0.155	0.164	-0.602	-0.51	-0.515	-0.294
GGAACGAGTGCATTCGAGTTGATAGCATGGCGAT	-0.91	-0.352	0.0126	3.87	-0.0218	1.92	-1.23	4.44
CCAGACATGTGAAAGGTAACTCAGTCTGGTACGC	0.0662	0.308	0.362	0.289	0.767	0.162	-0.146	0.204
TCATATAGGTAAAGGTTAAAGTCGAACGATATGA	2	2.68	2.28	1.27	3.91	1.81	-0.146	0.675

Reference: the supplement of paper PMC6555819
